Test results reported in PubChem BioAssay (EPA / NIEHS).
Results filed as inconclusive are left out. Active and inactive are the calls of the source. How the source made its calls, unless noted: active means hit-call score of the fitted dose curve at least 0.9, where 1 is the maximum; inconclusive means response in the unintended direction; inactive means score below 0.9.

Assays:
[1] = Tanguay_ZF_120hpf_NC_legacy: (Legacy) Oregon State University Tanguay Lab 120 Hour Post-fertilization zebrafish Assay for Notochord and Tail Malformation (AID 2283656)
Method in brief: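 Dechorionated Tropical 5D wild-type zebrafish embryos, one per well from 6 hpf, statically exposed to 120 hpf at 28C in 0.64% DMSO final. Notochord distortion scored present/absent by brightfield; dead embryos excluded.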

[2] = Tanguay_ZF_120hpf_TR_legacy: (Legacy) Oregon State University Tanguay Lab 120 Hour Post-fertilization zebrafish Assay for Touch Response (AID 2283667)
Method in brief: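 5D WT embryos; static exposure to 120 hpf, 28C, sealed/dark; DMSO 0.64% v/v final. TR scored present/absent; dead embryos excluded. Pos ctrl 5uM trimethyltin chloride.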

[3] = CCTE_Padilla_ZF_144hpf_TERATOSCORE: (Legacy) CCTE's 144 Hour Post-fertilization zebrafish Assay Teratoscore, Padilla Lab (AID 2283679; active means hit-call score of the fitted dose curve at least 0.9, where 1 is the maximum; inactive means score below 0.9;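 on AC50: zebrafish embryos with chorions exposed by immersion from 6-8 hpf to 5 dpf with daily renewal; teratogenicity score from eye scoring of death hatching and malformations at 144 hpf; higher score means more developmental defects relative to DMSO baseline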)
Method in brief: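 Larvae scored by eye at 144 hpf for death, hatching and malformations after a day in clean Hanks'. Before that, daily-renewed exposure at 80 uM (0.4% DMSO, 26C) from roughly 6-8 hpf through 5 dpf, 4 embryos per chemical.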

[4] = STM_H9_OrnithineISnorm_perc: Stemina devTOX quickPredict H9 human embryonic stem cell (hESC)-based Assay for Ornithine (ORN) Metabolite Biomarker, Normalized (AID 2283712; active means hit-call score of the fitted dose curve at least 0.9, where 1 is the maximum; inactive means score below 0.9;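 further: ornithine released into spent medium during last day measured by mass spectrometry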)
Method in brief: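 Undifferentiated H9 hESCs exposed 72 h with daily media and compound renewal; final 24-h conditioned medium analysed by UPLC-HRMS. Ornithine peak area normalised to spiked C13 standard and to median 0.1% DMSO control; viability by CellTiter-Fluor.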

[5] = STM_H9_CystineISnorm_perc: Stemina devTOX quickPredict H9 human embryonic stem cell (hESC)-based Assay for Cystine (CYSS) Metabolite Biomarker, Normalized (AID 2283713; active means hit-call score of the fitted dose curve at least 0.9, where 1 is the maximum; inactive means score below 0.9)
Method in brief: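 Undifferentiated H9 hESCs exposed 72 h, compound and media replaced every 24 h; final 24-h media analysed by UPLC-HRMS. Cystine normalized to C13 spike-in standard and median 0.1% DMSO control.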

[6] = CCTE_Simmons_CellTiterGLO_HEK293T: Viability Assessment in CCTE's Assays for Thyroperoxidase (TPO) Inhibition, Simmons Lab (AID 2283665);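 on AC50: cells exposed to compound for 24 h before readout; actives reduce ATP signal below DMSO vehicle meaning cytotoxicity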
Method in brief: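 HEK293T cells in DMEM with 1% FBS, dosed 24 h at 37C with 8 concentrations, 5 nM–87.5 uM final, 0.5% DMSO. ATP measured by CellTiter Glo luminescence; loss of signal vs DMSO, three biological replicates.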

[7] = read-out: solute carrier (SLC10A1), SLC10A1 (gene 6554); assay: LTEA_HepaRG_SLC10A1: Life Technologies and Expression Analysis (LTEA) Assay for solute carrier (SLC10A1) using HepaRG (AID 2283657; active means hit-call score of the fitted dose curve at least 0.9, where 1 is the maximum; inactive means score below 0.9); details: mRNA level, 48 h; actives raise or lower the signal
Method in brief: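 Transcript levels were measured by qRT-PCR after human HepaRG cells received test chemical for 48 hours, up to 100 uM in half-log dilutions. Values come from bidirectional concentration-response fitting relative to 0.5% DMSO vehicle.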

[8] = read-out: matrix metalloproteinase-1 (MMP1), MMP1 (gene 4312); assay: LTEA_HepaRG_MMP1: Life Technologies and Expression Analysis (LTEA) Assay for matrix metalloproteinase-1 (MMP1) using HepaRG (AID 2283658; active means hit-call score of the fitted dose curve at least 0.9, where 1 is the maximum; inactive means score below 0.9); details: mRNA level, 48 h; actives raise or lower the signal
Method in brief: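 Differentiated HepaRG cells, plated 48 h then switched to serum-free induction medium, were exposed in duplicate for 48 h to eight half-log concentrations up to 100 uM in 0.5% DMSO; MMP1 mRNA measured by qRT-PCR, normalized to ACTB, GAPDH, POLR2A.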

[9] = read-out: Cytochrome P450 (CYP24A1_1), CYP24A1 (gene 1591); assay: LTEA_HepaRG_CYP24A1_1: Life Technologies and Expression Analysis (LTEA) Assay for Cytochrome P450 (CYP24A1_1) using HepaRG (AID 2283671; active means hit-call score of the fitted dose curve at least 0.9, where 1 is the maximum; inactive means score below 0.9); details: mRNA level, 48 h; actives raise or lower the signal
Method in brief: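 In this test, gene induction or suppression of CYP24A1 in human HepaRG liver cells is measured by qRT-PCR after 48 h chemical treatment (eight concentrations, maximum 100 uM). Values are fitted bidirectionally relative to DMSO.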

[10] = STM_H9_OrnCyssISnorm_ratio: Stemina devTOX quickPredict H9 human embryonic stem cell (hESC)-based Assay for Ornithine (ORN):Cystine (CYSS) Ratio (AID 2283714)
Method in brief: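 Steps: H9 hESCs in pluripotent state dosed 72h, medium plus compound renewed every 24h; conditioned medium from the final 24h deproteinized in 40% acetonitrile; ORN and CYSS quantified by UPLC-HRMS with C13 spike-ins; ratio relative to vehicle.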

## CC(C)CCO
[1]
  outcome: inactive
[2]
  outcome: inactive
[3]
  outcome: inactive
[4]
  outcome: inactive
[5]
  AC50: 0.118 µM (active)

## CC(=O)c1ccc2c(c1)[C@H](NC(=O)c1ccc(F)cc1)[C@@H](O)C(C)(C)O2
[2]
  outcome: inactive

## CC(C)(O)c1coc(S(=O)(=O)NC(=O)Nc2c3c(cc4c2CCC4)CCC3)c1
[6]
  AC50: 22.4 µM (active)
[2]
  outcome: inactive

## CCOC(=O)CC(CC(=O)OCC)(OC(C)=O)C(=O)OCC
[2]
  outcome: inactive
[3]
  outcome: inactive

## O=C(O)c1cccc(Oc2ccccc2)c1
[7]
  outcome: inactive
[8]
  outcome: inactive
[9]
  outcome: inactive
[3]
  AC50: 65.2 µM (active)

## Nc1cccc(N)c1
[6]
  outcome: inactive
[2]
  outcome: inactive

## CC[C@H]1CC[C@H](NCc2cc3c(cc2OC)[C@H]2C[C@H]2C(=O)N3C)[C@H](c2ccccc2)N1
[1]
  outcome: inactive
[2]
  outcome: inactive
[4]
  AC50: 9.25 µM (active)
[5]
  AC50: 7.32 µM (active)
[10]
  AC50: 8.66 µM (active)

## CC(O)CN(CCN(CC(C)O)CC(C)O)CC(C)O (stereo not drawn)
[2]
  outcome: inactive

## COCCOCCOCCOC
[1]
  outcome: inactive
[2]
  outcome: inactive
[3]
  outcome: inactive
[4]
  outcome: inactive
[5]
  outcome: inactive
[10]
  outcome: inactive

## Cn1c(=O)cc(Oc2ccc(F)cc2F)c2cnc(NCC(C)(C)O)nc21
[1]
  outcome: inactive
[2]
  outcome: inactive
[3]
  outcome: inactive
[4]
  outcome: inactive
[5]
  outcome: inactive
[10]
  outcome: inactive

## CC(C)c1cccc(C(C)C)c1N1C(=O)c2ccc(O)cc2C1=O
[7]
  AC50: 78.7 µM (active)
[8]
  outcome: inactive
[2]
  outcome: inactive
[9]
  outcome: inactive
[3]
  AC50: 4.71 µM (active)
[4]
  AC50: 27.8 µM (active)
[5]
  AC50: 24 µM (active)
[10]
  AC50: 14.9 µM (active)

## CC1(C)C(=O)N(Br)C(=O)N1Br
[1]
  outcome: inactive
[2]
  outcome: inactive
[3]
  outcome: inactive

## COc1ccc2sc(C(=O)Nc3nnn[nH]3)c(OC(C)C)c2c1
[1]
  outcome: inactive
[2]
  outcome: inactive
[3]
  AC50: 34.4 µM (active)
[4]
  AC50: 1.33 µM (active)
[5]
  AC50: 1.65 µM (active)
[10]
  AC50: 1.52 µM (active)

## CNCc1ccc(NC(=O)c2c[nH]c3c2C(=O)CCC3)cc1
[1]
  outcome: inactive
[2]
  outcome: inactive
[4]
  outcome: inactive
[5]
  outcome: inactive
[10]
  outcome: inactive

## CCOC(=O)COc1ccc2c(c1)CC(NCC(O)c1cccc(Cl)c1)CC2 (stereo not drawn)
[2]
  outcome: inactive
[3]
  AC50: 6.13 µM (active)

## Nc1nc2ncc(CNc3ccc(C(=O)N[C@@H](CCC(=O)O)C(=O)O)cc3)nc2c(=O)[nH]1
[6]
  outcome: inactive
[3]
  outcome: inactive
[4]
  outcome: inactive
[5]
  outcome: inactive

## Cn1c(=O)c2c(ncn2C)n(C)c1=O
[1]
  outcome: inactive
[2]
  outcome: inactive
[4]
  outcome: inactive
[5]
  AC50: 181 µM (active)

## COCCOc1cc2cc(C(=O)NC3CCN(C(C)C)CC3)n(CC(=O)Nc3ccc(Cl)cn3)c2cn1
[2]
  outcome: inactive

## CCN(C(=O)c1cc(C)cc(OC[C@H](C)Nc2ccncc2)c1)C(C)C
[1]
  outcome: inactive
[2]
  outcome: inactive
[4]
  outcome: inactive
[5]
  AC50: 7 µM (active)
[10]
  AC50: 7 µM (active)

## CN(C)c1ccc(Cc2ccc(N(C)C)cc2)cc1
[6]
  AC50: 22.3 µM (active)
[2]
  outcome: inactive
[3]
  AC50: 25.2 µM (active)

## COc1cccc(-c2ccc(/C=C\CN3CCCCCC3)cc2Cl)c1
[1]
  outcome: inactive
[2]
  outcome: inactive
[3]
  AC50: 2.73 µM (active)
[4]
  AC50: 3.59 µM (active)
[5]
  AC50: 4.11 µM (active)
[10]
  AC50: 3.97 µM (active)

## CCCCC(CC)COC(=O)CCCCCCCCC(=O)OCC(CC)CCCC (stereo not drawn)
[1]
  outcome: inactive
[2]
  outcome: inactive
[3]
  outcome: inactive

## Fc1ccccc1[C@@H](F)COC1CCC(Nc2ncnc3[nH]ncc23)CC1 (stereo partly drawn)
[1]
  outcome: inactive
[2]
  outcome: inactive
[3]
  AC50: 13.8 µM (active)
[4]
  outcome: inactive
[5]
  outcome: inactive
[10]
  outcome: inactive

## CCCCCCCCCCCCc1ccccc1
[1]
  outcome: inactive
[2]
  outcome: inactive
[3]
  outcome: inactive
[4]
  outcome: inactive
[5]
  outcome: inactive

## O=C(CCCCCCCCc1cccnc1)N1CCC(C=C(c2ccccc2)c2ccccc2)CC1
[6]
  AC50: 5.13 µM (active)
[2]
  outcome: inactive
[3]
  AC50: 14.2 µM (active)
